target: PQLC1; experiment: pooled miR-30 sensor sort-seq; sequence = guide strand; conditions: shRNA
Also: reference of the scale not given here.

Row | Sequence | sensor-assay potency score (higher = more potent)
1 | AACCTTGACTTCTTCATCCTTG | 0.292
2 | ATGAGCACCATCTTGATGCTCA | -0.811
3 | AAGTCCAGGAAGGACCGCCTGG | -1.26
4 | TTGACTTCTTCATCCTTGCTAT | 0.0479
5 | TTCTTCATCCTTGCTATCTGCA | -0.201
6 | TTGATGCTCATGCCCTCCGTGG | -1.49
7 | TCTGCAGCTGTAAAGGAGCGGC | -0.795
8 | TGCACGTAGTCCGAGAAGCTGC | -1.19
9 | TTGAGCTCGTTGGCCACACGGA | -0.78
10 | TAGGTGGAGAAGCCGTCGGCGT | -1.4
11 | TCGAAGTCCAGGAAGGACCGCC | -0.0699

target: PRADC1; experiment: as above; conditions: shRNA

Row | Sequence | sensor-assay potency score (higher = more potent)
12 | TAAACCACTCCAACAACTGCTG | 0.158
13 | TGGATGAAGAAACCGTTGCTGA | -1.26
14 | TCATGTAGCCGTCTCGGCCGAG | -1.06
15 | TAGCATGAGACACCCTTGGGGG | -0.696
16 | ATCATCTCCACGTAGAAGCTGT | -0.485
17 | TTTGTTTCGGGTTCTAGCCAGA | -0.698
18 | AAAGATACCACCAAAGTCCTTG | 0.163
19 | TCTTGTAGCATGAGACACCCTT | -0.0908
20 | TGAATCTGCTCATACCTTGTGT | -0.084
21 | TTTTGTTTCGGGTTCTAGCCAG | -0.533
22 | TTGTGTGAAAGATACCACCAAA | -1.24
23 | ATGCTGGTGACATTGACTGGGA | -1

target: PRAMEF6; experiment: as above; conditions: shRNA

Row | Sequence | sensor-assay potency score (higher = more potent)
24 | TTGGACAGTCCTGCACTGGTGT | -0.525
25 | TTGGAGGCAGCACAGCTTGAGG | -1.39
26 | TACAGCTCCACGCATAAGTTTT | -1.43
27 | TATTGTGAGGACCTTTAACGAG | -1.02
28 | TTAGTTATTGTGAGGACCTTTA | -0.654
29 | TTTTGGAGGCAGCACAGCTTGA | -1.46
30 | ATCAGCATCATAACTCTCCCGG | -0.511
31 | TCAGCATCATAACTCTCCCGGG | -0.662
32 | TTGGGTAAGCAGTGCATCCAGC | -0.474

target: PRB2; experiment: as above; conditions: shRNA

Row | Sequence | sensor-assay potency score (higher = more potent)
33 | TTGAGGATTGTTGCCTTCTTGT | -0.928
34 | ACTTGTTGTCTCCTTGTGGGGG | -0.828
35 | TTCGGGACTTGCTGCCTCCTTG | -0.944
36 | TCGAGAACTTCGGGACTTGTTG | -0.988
37 | TCGGGACTTGTTGTCTCCTTGT | -0.96
38 | AGGAGATCGAGAACTTCGGGAC | -1.14
39 | TTGTTGTCTCCTTGTGGGGGTG | -1.06
40 | TTCGGGACTTGTTGTCTCCTTG | -0.146

— the OligoGym collection
